Test results published in PubChem BioAssay (NCI).
This is part of a sample that, as a whole, favours compounds with a hit. Of some 79,000 tested, about 15% had one in any assay. The source made the active and inactive calls. Rule as the data show it: active = growth inhibition above about 70%; inactive = the rest.

Tests used:
[1] = NCI Yeast Anticancer Drug Screen. Data for the mec2-1 strain (AID 157); conditions: S. cerevisiae mec2-1 strain, hits give high values
Procedure, shortened: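 Compounds were applied to mec2-1 yeast cells. Their growth was then compared with that of vehicle-treated cultures to give growth inhibition.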

[2] = NCI Yeast Anticancer Drug Screen. Data for the rad14 strain (AID 159);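 also: 0% = growth of vehicle-treated control cultures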; conditions: S. cerevisiae rad14 strain growth inhibition, hits give high values
Procedure, shortened: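 Here, inhibition of yeast growth was measured after compound exposure, using a strain with a genetic defect in DNA damage repair and vehicle-treated cultures as the reference.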

[3] = NCI Yeast Anticancer Drug Screen. Data for the sgs1 mgt1 strain (AID 161);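 also: 0% = growth of cultures given vehicle only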; conditions: S. cerevisiae sgs1 mgt1 strain, hits give high values
Procedure, shortened: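 Compounds are added to genetically altered yeast, and growth is compared with cultures given vehicle alone to give percent inhibition.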

[4] = NCI Yeast Anticancer Drug Screen. Data for the CLN2oe strain (AID 163);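 also: 0% = growth of vehicle-only control cultures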; conditions: S. cerevisiae CLN2oe strain, hits give high values
Procedure, shortened: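 Cells of an engineered yeast line with disturbed cell-cycle regulation are treated with compound. Inhibition of growth is then calculated relative to the vehicle-treated reference.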

[5] = NCI Yeast Anticancer Drug Screen. Data for the cln2 rad14 strain (AID 165);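 also: 0% = growth equal to vehicle treated cultures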; conditions: S. cerevisiae cln2 rad14 strain, hits give high values
Procedure, shortened: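 Strain: cln2 rad14 yeast, altered in cell cycle control and DNA damage repair. Read-out: growth inhibition vs vehicle.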

[6] = NCI Yeast Anticancer Drug Screen. Data for the bub3 strain (AID 167); conditions: S. cerevisiae bub3 mutant strain, hits give high values
Procedure, shortened: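 Whole-cell yeast assay. The mutant strain was incubated with compounds, and growth inhibition was determined by comparison with vehicle-treated cells.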

[7] = NCI Yeast Anticancer Drug Screen. Data for the mlh1 strain (AID 171);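 also: 0% = growth of vehicle-treated control cultures of the same strain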; conditions: S. cerevisiae mlh1 strain growth inhibition, hits give high values
Procedure, shortened: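 Test agents were incubated with yeast bearing a defined DNA damage repair or cell cycle control alteration; values are growth inhibition normalised to vehicle-treated cultures.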

[8] = NCI Yeast Anticancer Drug Screen. Data for the sgs1 strain (AID 173);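 also: 0% = growth of vehicle-only control cultures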; conditions: S. cerevisiae sgs1 mutant, hits give high values
Procedure, shortened: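 Strain with an altered DNA repair or cell cycle pathway exposed to compound. Growth then measured. Value = inhibition versus vehicle control.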

[9] = NCI Yeast Anticancer Drug Screen. Data for the mlh1 rad18 strain (AID 175); conditions: S. cerevisiae mlh1 rad18 strain growth inhibition, hits give high values
Procedure, shortened: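 A repair-deficient yeast strain is exposed to test compound, and growth is scored relative to vehicle-treated controls.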

[10] = NCI Yeast Anticancer Drug Screen. Data for the rad18 strain (AID 177); conditions: S. cerevisiae rad18 mutant growth inhibition, hits give high values
Procedure, shortened: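 DNA-repair-defective yeast; compound treatment; growth inhibition scored against vehicle.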

[11] = NCI Yeast Anticancer Drug Screen. Data for the rad52 strain (AID 147);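 also: 0% = growth of vehicle-treated control cultures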; conditions: S. cerevisiae rad52 mutant growth inhibition, hits give high values
Procedure, shortened: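 Growth of repair-deficient yeast cells was compared between compound-treated and vehicle-treated cultures to give percent inhibition.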

[12] = NCI Yeast Anticancer Drug Screen. Data for the wt1 strain (AID 149);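 also: 0% = growth of vehicle-treated wt1 cultures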; conditions: S. cerevisiae wt1 strain (SPY 50644) growth inhibition, hits give high values
Procedure, shortened: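 Measured: growth of wt1 yeast under compound versus vehicle treatment, reported as inhibition.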

[13] = NCI Yeast Anticancer Drug Screen. Data for the rad50EPP+ strain (AID 151);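 also: 0% = growth of vehicle-treated control cultures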; conditions: S. cerevisiae rad50 mutant strain, hits give high values
Procedure, shortened: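 Measured: growth inhibition of rad50EPP+ yeast. Reference: vehicle-treated controls. Screen uses strains with defined genetic alterations in DNA damage repair or cell cycle control.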

[14] = NCI Yeast Anticancer Drug Screen. Data for the mgt1 strain (AID 153); conditions: S. cerevisiae mgt1 mutant growth inhibition, hits give high values
Procedure, shortened: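 Compounds were applied to mgt1 mutant yeast, and growth was then compared against vehicle-treated control cultures to give percent inhibition.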

[15] = NCI Yeast Anticancer Drug Screen. Data for the rad50 strain (AID 155);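 also: 0% = growth of vehicle-only cultures of the same strain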; conditions: S. cerevisiae rad50 strain growth inhibition, hits give high values
Procedure, shortened: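 Growth of the mutant yeast was measured after compound exposure and referenced to vehicle-treated cultures.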

[16] = NCI Yeast Anticancer Drug Screen. Data for the wt2 strain (AID 169);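 also: 0% = growth of vehicle-treated yeast cultures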; conditions: S. cerevisiae wt2 strain growth inhibition, hits give high values
Procedure, shortened: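 Growth of compound-treated yeast is measured and expressed as inhibition relative to vehicle-only controls.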

[17] = at 5.0 µM (retest, dose inferred, filed as 0.5)
[18] = at 50.0 µM (retest, dose inferred, filed as 5.0)

Measured: growth inhibition

CC1C(NNc2ccccc2)Oc2cc3c(cc2C1c1ccccc1O)OCO3 (stereo unspecified)
inactive: [1]; [17] 34% | [2]; at 1.2 µM -4% | [2]; at 3.7 µM 54% | [3]; [17] -26% | [4]; at 1.2 µM -1% | [5]; [17] 47% | [6]; at 1.2 µM -11% | [6]; at 3.7 µM 68% | [6]; [17] 67% | [7]; at 1.2 µM -6% | [7]; at 3.7 µM 61% | [10]; at 1.2 µM 12%
active: [1]; at 11.0 µM 98% | [1]; at 33.0 µM 94% | [1]; [18] 97% | [1]; at 50.0 µM 88.2% | [1]; at 100.0 µM 94% | [2]; at 11.0 µM 99% | [2]; at 33.0 µM 93% | [2]; at 100.0 µM 93% | [3]; [18] 97% | [3]; at 50.0 µM 89.6% | [4]; at 3.7 µM 98% | [4]; at 11.0 µM 96% | [4]; at 33.0 µM 90% | [4]; at 100.0 µM 88% | [5]; [18] 97% | [5]; at 50.0 µM 90.8% | [6]; at 11.0 µM 98% | [6]; at 33.0 µM 93% | [6]; [18] 98% | [6]; at 50.0 µM 91.5% | [6]; at 100.0 µM 94% | [7]; at 11.0 µM 98% | [7]; at 33.0 µM 94% | [7]; at 100.0 µM 93% | [8]; at 1.2 µM 94% | [8]; at 3.7 µM 99% | [8]; at 11.0 µM 99% | [8]; at 33.0 µM 95% | [8]; at 100.0 µM 95% | [9]; [17] 83% | [9]; [18] 98% | [9]; at 50.0 µM 91.9% | [10]; at 3.7 µM 94% | [10]; at 11.0 µM 98% | [10]; at 33.0 µM 91% | [10]; at 100.0 µM 92%

O=C1C(=O)c2ccccc2C=C1[N+](=O)[O-]
inactive: [11]; at 1.2 µM 3% | [11]; at 3.7 µM 11% | [11]; at 11.0 µM 26% | [12]; at 1.2 µM 3% | [12]; at 3.7 µM 5% | [12]; at 11.0 µM 9% | [12]; at 33.0 µM 15% | [12]; at 100.0 µM 26% | [13]; at 1.2 µM -1% | [13]; at 3.7 µM -1% | [13]; at 11.0 µM 5% | [13]; at 33.0 µM 15% | [13]; at 100.0 µM 29% | [14]; at 1.2 µM 2% | [14]; at 3.7 µM 10% | [14]; at 11.0 µM 9% | [14]; at 33.0 µM 15% | [14]; at 100.0 µM 58% | [15]; at 1.2 µM 0% | [15]; at 3.7 µM 9% | [15]; [17] -12% | [15]; at 11.0 µM 12% | [15]; at 33.0 µM 36% | [15]; [18] 30% | [15]; at 50.0 µM 50.5% | [1]; at 1.2 µM 2% | [1]; at 3.7 µM 5% | [1]; [17] 8% | [1]; at 11.0 µM 13% | [1]; at 33.0 µM 18% | [1]; [18] 13% | [1]; at 50.0 µM 29.4% | [1]; at 100.0 µM 35% | [2]; at 1.2 µM 2% | [2]; at 3.7 µM 17% | [2]; at 11.0 µM 15% | [2]; at 33.0 µM 37% | [3]; [17] 14% | [5]; [17] -13% | [5]; [18] 14% | [5]; at 50.0 µM 16.8% | [6]; at 1.2 µM 0% | [6]; at 3.7 µM 3% | [6]; [17] -14% | [6]; at 11.0 µM 1% | [6]; at 33.0 µM 4% | [6]; [18] 8% | [6]; at 50.0 µM 8.85% | [6]; at 100.0 µM 49% | [16]; at 1.2 µM 2% | [16]; at 3.7 µM 6% | [16]; at 11.0 µM 11% | [16]; at 33.0 µM 28% | [7]; at 1.2 µM 1% | [7]; at 3.7 µM 1% | [7]; at 11.0 µM 3% | [7]; at 33.0 µM 22% | [8]; at 1.2 µM 4% | [8]; at 3.7 µM 11% | [8]; at 11.0 µM 30% | [8]; at 33.0 µM 65% | [9]; [17] 0% | [9]; [18] 64% | [9]; at 50.0 µM 68.8% | [10]; at 1.2 µM 22% | [10]; at 3.7 µM 54%
active: [11]; at 33.0 µM 70% | [11]; at 100.0 µM 91% | [15]; at 100.0 µM 82% | [2]; at 100.0 µM 86% | [3]; [18] 77% | [3]; at 50.0 µM 73.7% | [16]; at 100.0 µM 75% | [7]; at 100.0 µM 83% | [8]; at 100.0 µM 92% | [10]; at 11.0 µM 89% | [10]; at 33.0 µM 94% | [10]; at 100.0 µM 95%
